Screening results: PubChem, National Center for Advancing Translational Sciences (NCATS)
Sampled rows, rich in hits. Any-hit rate of the full collection: about 1.5%.
IL-2 act: activates IL-2 in a cell-based reporter assay; IL-2 activation reporter assay, cell-based qHTS; stimulated with anti-CD3/CD4/CD28 beads; in transgenic mouse T cells; activation, % (series mostly up to about 46 µM); actives 0.065% (n = 360,000); AID 652025; in the data active = activation above about 50%; inconclusive = mostly about 30% to 49%; note: 0% is about no effect
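Using fluorescent plate cytometry, EGFP and DsRed are detected in transgenic mouse T cells stimulated 18 h at 37 degrees C with antibody-coated beads after 60 min compound pretreatment.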
Nrf2 activator: activates Nrf2 signaling | AREc32 ARE-luciferase reporter (MCF7-derived line), luminescence, 24 h | Potency, µM (doses to about 46.1 µM), for inactives: top-dose activation, usual class: activators | actives 0.31% (n = 410,000) | AID 624171; note: potency is the fitted concentration of half-maximal effect; % of control where 0% means no effect; nearly all actives have a fitted effect of over 65% in size
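For detection, Steady-Glo was added and plates sat 30 min at RT; before that, AREc32_Fluc cells grown overnight in OPTI-MEM/5% FBS had been treated with 23 nL compound for 24 hr at 37 deg C.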
12-LOX inh: blocks human arachidonate 12S-lipoxygenase | P18054 | purified 12hLO, xylenol orange hydroperoxide absorbance | Potency, µM (series often up to 108 µM), inactives show top-dose activity change, negative = inhibition, usual class: inhibitors | actives 1.1% (n = 580,000) | AID 1671190; note: potency is the fitted concentration of half-maximal effect; % is set by controls: 0 for no effect and ±100 for the full control effect
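Purified human 12hLO at 150 nM in 25 mM Hepes, 0.01% Triton X-100, pH 7.0, preincubated 15 min at room temperature with compound. Reaction started with 40 uM arachidonic acid, 30 min at room temperature. Hydroperoxide measured by Fe-xylenol orange, 573/405 nm absorbance ratio.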
a7 integrin act: integrin-mediated muscular dystrophy alleviation activation | alpha7betagal myoblasts, beta-gal FDG fluorescence, 48 h | Potency, µM (titrated, usually from 38.3 µM), for the others: at the highest dose activation, most hits filed as activators | actives 0.064% (n = 350,000) | AID 624291;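 note: potency is the fitted concentration of half-maximal effect; 100% = response of the positive control SU9516; nearly all actives have a fitted effect of over 60% in size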
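Alpha7betagal+/- myoblasts (passage 13) were plated 16-24 hr, then exposed to compounds (1:260 dilution of DMSO stock) for 48 hours at 37C. After MPER lysis, β-galactosidase reporter activity was read as FDG fluorescence (ex 480/em 540) after 30 minutes.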
uPA generation: inhibitors of cell surface uPA generation | cell surface uPA generation assay, qHTS | AID 540303 | actives 0.31% (n = 330,000) | Potency, µM (series often up to 38.3 µM), without a hit: at the top dose activity change, negative = inhibition, most hits filed as inhibitors; active = well fitted inhibition curve with a large enough effect; inconclusive = small, poorly fitted or top-dose-only effect; inactive = no such curve, though single readings can be large or run the other way; tested in mouse RAW 264.7 cells; note: potency is the fitted concentration of half-maximal effect; % is set by controls: 0 for no effect and ±100 for the full control effect; nearly all actives have a fitted effect of over 55% in size
* hit, by the source's call; ! = not confirmed by another sample; [ ] = another dose, or the depositor's remark. Unless noted, calls come from the whole dose curve; as a rule, active = well fitted curve in the direction sought with a large enough effect; inconclusive = small, poorly fitted or top-dose-only effect, or another doubt; inactive = no such curve, though single readings can be large; an effect the other way counts as inactive or inconclusive.

Cc1cccc(NC(=O)Oc2ccc(Cl)c3cccnc23)c1 was read as IL-2 act -4, Nrf2 activator 23%, 12-LOX inh 40µM* and a7 integrin act -46%.
For O=C1NC(=O)N(c2ccc(Cl)cc2)C(=O)/C1=C\c1ccc(Sc2nc3ccccc3[nH]2)o1 the results were IL-2 act -4, Nrf2 activator 1%, 12-LOX inh 8.9µM*, a7 integrin act 7% and uPA generation -2%.
`Cc1ccc(/C=C2\C(=O)NC(=O)N(Cc3ccccc3Cl)C2=O)o1` gave IL-2 act -1, Nrf2 activator -1%, 12-LOX inh 32µM*, a7 integrin act 6% and uPA generation -9%.
Cc1cnc(C(=O)N2[C@H]3CC[C@@H]2c2cnc(-c4ccc(F)cc4)nc2C3)cn1 was read as 12-LOX inh 28%.
For C=CCN1C(=O)/C(=C/c2ccc(Br)s2)C(=O)NC1=S the results were IL-2 act -1, Nrf2 activator 4%, 12-LOX inh 5.6µM*, a7 integrin act 1% and uPA generation -4%.
For CCC(c1cccs1)N1C(=O)[C@H]2CNC[C@H]2C1=O (stereo partly drawn) the results were 12-LOX inh 14%.
Screening OCC1CN2CCCCC2CN1 (stereo not drawn) returned 12-LOX inh 48%[365 µM].
Screening CCN1CCN(S(=O)(=O)c2ccc(Cl)c(C(=O)Nc3ccc(C(=O)N(CC)CC)cc3)c2)CC1 returned IL-2 act -4, Nrf2 activator 0%, 12-LOX inh 20µM*, a7 integrin act -30% and uPA generation 0%.
Screening COC(=O)C1=C(C)NC(=S)NC1c1ccc(N(CCCl)CCCl)cc1Cl (stereo not drawn) returned IL-2 act -1, Nrf2 activator 0%, 12-LOX inh 35µM*, a7 integrin act -17% and uPA generation -3%.
Screening COc1ccc(-c2cc([C@H]3CN4CC[C@H]3C[C@@H]4CNC(=O)C3CCCCC3)n(C)n2)cc1OC returned 12-LOX inh 73%.
For CCN(CC)C(=O)c1ccc(NC(=O)c2cccc(C(F)(F)F)c2)cc1 the results were IL-2 act -2, Nrf2 activator 1%, 12-LOX inh 0%, a7 integrin act -7% and uPA generation -1%.
`COc1ccc(CCNCc2cccc(Br)c2)cc1` gave 12-LOX inh 1.3µM*.
NC(=O)c1ccc(N=Cc2c(O)n(Cc3ccco3)c(=O)[nH]c2=O)cc1 was read as IL-2 act 1, Nrf2 activator -1%, 12-LOX inh -5%, a7 integrin act 13% and uPA generation 2%.
Cn1nc(-c2ccccc2)cc1[C@H]1CN2CC[C@H]1C[C@@H]2CNC(=O)Nc1ccccc1 was read as 12-LOX inh -3%[176 µM].
For O=C(NCc1ccc(F)cc1)[C@H]1CN2CCC1C[C@@H]2Cn1cc(-c2ccccn2)nn1 (stereo partly drawn) the results were 12-LOX inh 9%[176 µM].
C=C[C@H]1CN2CC[C@H]1C[C@@H]2CNC(=O)C1CCCCC1 was read as 12-LOX inh 63%[176 µM].
O=C(NC1CC1)[C@H]1CN2CCC1C[C@@H]2Cn1cc(CCO)nn1 (stereo partly drawn) was read as 12-LOX inh 7%[176 µM].
`COC(=O)C1=C(c2cccc(OCc3ccccc3)c2)C[C@@H]2CC[C@H]1N2C(=O)NCc1ccccc1OC` gave IL-2 act -1, Nrf2 activator 3%, 12-LOX inh 0%, a7 integrin act -13% and uPA generation 14µM*.
Screening Oc1cccc2cccnc12 returned 12-LOX inh 9.3µM*!.
For Cc1nn(CCC#N)c2c1P(=S)(N1CCCC1)OC(c1ccc(F)cc1)=N2 (stereo not drawn) the results were IL-2 act -2, Nrf2 activator 0%, 12-LOX inh 22µM*, a7 integrin act -9% and uPA generation 13%.
Cc1ccc(NC(=O)N(Cc2ccc3c(c2)OCO3)C2CCN(Cc3ccccc3)CC2)cc1C was read as Nrf2 activator 11% and 12-LOX inh 1%.
